Source: the supplement of paper PMC3334620
Whole data set: some 33,000 sequences, median “E-score (-0.5 to 0.5)” near -0.017, cut for the highest 2% near 0.3. This excerpt belongs to a sample that is enriched for the highest values.

Molecular target: T1, Sut1 (UniProt P53032)
T1 sequence: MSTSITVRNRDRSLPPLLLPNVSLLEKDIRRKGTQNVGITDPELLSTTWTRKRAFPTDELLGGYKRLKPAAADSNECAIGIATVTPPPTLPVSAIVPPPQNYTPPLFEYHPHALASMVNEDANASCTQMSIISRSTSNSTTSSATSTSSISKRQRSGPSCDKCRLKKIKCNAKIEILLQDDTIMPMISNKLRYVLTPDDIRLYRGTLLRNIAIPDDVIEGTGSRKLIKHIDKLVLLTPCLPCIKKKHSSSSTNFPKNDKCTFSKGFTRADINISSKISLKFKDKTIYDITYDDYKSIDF
Assay: PBM E-score (8-mer binding enrichment) (E-score (-0.5 to 0.5)); higher = stronger / more preferred TF binding
Conditions: protein concentration: 200 nM; construct: GST-full length
Procedure: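 Universal 'all 10-mer' protein binding microarrays (Agilent AMADID 015681) probed with GST-tagged S. cerevisiae TFs (full-length or DBD) made by in vitro transcription/translation (PURExpress), about 100-200 nM. Bound TF was detected with fluorescent anti-GST. Each ungapped 8-mer (which stands for itself and its reverse complement) is scored by the PBM enrichment score (E-score), a modified Wilcoxon-Mann-Whitney statistic from -0.5 to +0.5, computed with the Universal PBM Analysis Suite. Scale: above 0.35 generally sequence-specific binding.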

Row | Sequence | PBM E-score
1 | AGTTCGGG | 0.0543
2 | CACGGTAA | 0.0752
3 | TCGAGAAA | 0.103
4 | TAATATTA | 0.313
5 | GGGAGACC | -0.235
6 | CCGCCTAG | -0.166
7 | CGGAGCCA | 0.294
8 | CGGACTGA | 0.298
9 | CGGAGTCA | 0.474
10 | CCGAGTAG | 0.112
11 | AAAATATA | 0.267
12 | GCTATATA | 0.118
13 | AATAATAT | 0.346
14 | CCCGAAGA | -0.0672
15 | AAGAGCGG | 0.0491
16 | CACACTCC | 0.158
17 | TGGAGAAA | -0.00929
18 | AAACTGAA | 0.171
19 | CGCGCCTC | 0.0917
20 | AGGAGTCA | 0.0481
21 | CCCGGGCA | -0.229
22 | GGCTTTCA | 0.0417
23 | CATACCTC | -0.0271

Row | Sequence | PBM E-score
24 | GGGAGTCA | -0.126
25 | AAATTATC | 0.281
26 | TGTTCGAA | 0.103
27 | GACCCGTC | -0.239
28 | GCGACCGC | -0.23
29 | ATCTGAGC | 0.113
30 | TCCATAGA | 0.00973
31 | CCGACTCC | 0.321
32 | ATTTCCGA | 0.231
33 | AATATATT | 0.31
34 | ATACAAAC | 0.298
35 | ATGCATAC | -0.0233
36 | AAGGTCCT | -0.239
37 | CCTCGGAC | 0.412
38 | CTCCGCGC | 0.327
39 | CAAGCGGC | -0.0127
40 | CGACCGGA | 0.191
41 | ACCCGGAG | 0.416
42 | CTCCGACA | 0.375
43 | GACTCCTA | 0.0134
44 | ATTCAGGA | 0.0993
45 | GACATCGC | -0.0981
46 | TTCCGAAA | 0.291

Row | Sequence | PBM E-score
47 | ACCTCTAG | -0.0682
48 | ATTCATGA | -0.0184
49 | ATCGCAAA | 0.0837
50 | GAGAAGGA | -0.0992
51 | AGACTCTG | -0.137
52 | TCACCGGA | 0.397
53 | ATGGAGTA | 0.179
54 | CATGTATA | 0.0763
55 | GACAACGA | 0.104
56 | AATCTCCG | 0.454
57 | AGTCCGAC | 0.477
58 | GCCAAGGC | -0.29
59 | AATCACGT | -0.0474
60 | ATATTCAG | 0.04
61 | ATCCGCAC | -0.0365
62 | GCGGAGAC | 0.183
63 | ACCTGTTC | -0.081
64 | AATTATTC | 0.317
65 | AGGTCTAA | -0.0642
66 | CGCAGCTA | -0.0718
67 | CACTCCAC | -0.0759
68 | AGTGTATG | 0.14
69 | CCCTCAGA | -0.309

Row | Sequence | PBM E-score
70 | ACACTGGT | -0.102
71 | AAGGTCCA | -0.135
72 | CAGAGTCA | -0.379
73 | CATCGGAA | 0.269
74 | GAAACTCC | 0.345
75 | ATCCGGTA | 0.135
76 | CCACTCCC | -0.254
77 | CTTATATC | 0.222
78 | AAAATAGA | 0.319
79 | AGGATACT | -0.0531
80 | ATTCTCCG | 0.409
81 | ATTTTGTG | 0.239
82 | AATCCGAT | 0.195
83 | GCAGCTCC | 0.00727
84 | TGTTTTAA | 0.253
85 | CCGGAGTC | 0.484
86 | AGGGGTGG | -0.277
87 | ATATTTAC | 0.282
88 | ACGGACTG | 0.22
89 | GTTGCGCA | -0.226
90 | AGCCTTTG | -0.165
91 | ATCCGCAA | -0.0823
92 | CCCCGGGG | 0.198

Row | Sequence | PBM E-score
93 | CGGAAATA | 0.337
94 | ATAATTAT | 0.39
95 | CAAACTTA | 0.196
96 | AACGCTGT | -0.0573
97 | ACCCCCGA | -0.118
98 | TAACCGGA | 0.332
99 | ACCGGTCT | -0.115
100 | CTAACGAA | -0.0566
101 | AAAACTCT | 0.0523
102 | AGTAATTC | 0.307
103 | CCGGACCA | 0.241
104 | CTGTGCAC | -0.277
105 | ATCCGGCA | -0.166
106 | GGGACCAA | -0.115
107 | ACAGTCAC | -0.176
108 | AATCGCAT | 0.0231
109 | AATAATTC | 0.268
110 | AGGACTGA | -0.109
111 | AATATAAA | 0.315
112 | GTATATAA | 0.277
113 | CGGAGAGA | 0.317
114 | AAGATCAA | 0.0587
